# Where “and” joins values, the source holds several entries; their conditions need not be identical. Equal values may be shown once. Calls of active or inactive are those of the source. Unless noted, the rule behind the calls is not given here.
# Assays:
# [1] = compounds altering viability of human ES cells (AID 493140); settings: human embryonic stem cell survival screen; stronger effect = higher value;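 note: cells exposed to compounds for four days before counting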
# [2] = GFP-Q80 aggregate reduction, neuronal-like cells, cell-based, NGF-treated PC12, GFPQ80 (AID 1614); settings: PC12 NGF-treated GFP-polyQ80 inclusion reduction;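 note: lower means fewer inclusions and 0 means no inclusions at all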
# [3] = compounds altering circadian rhythm period length – cell-based, LOPAC library, luminescence reporter (AID 2774); settings: circadian reporter cells, at 7 µM, actives lie on both sides;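 note: values are relative to mean of DMSO wells on each plate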
# [4] = chitosan synthesis blockers in C. neoformans – flow cytometry, Cibacron Brilliant Red staining (AID 1347148); settings: Cryptococcus neoformans chitosan, stronger effect = lower value; at 10 µM unless noted;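 note: compound exposure lasted three days at 37 degrees C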
# [5] = blockers of cellular phospholipid synthesis – cell-based, LOPAC library, screen 4, primary screen (AID 1347384); settings: animal cells, phospholipid biosynthesis inhibition screen; at 10 µM
# [6] = liver-stage malaria parasite load reduction – cell-based, known kinase inhibitor set, luminescence, hepatoma host viability (AID 624392); settings: Plasmodium liver stage in hepatoma cells, luciferase luminescence, concentration not given here; liver cell % of control: measured here: host liver cell viability; parasite % of control: stronger effect = lower value;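 note: infected cells incubated roughly two days before readout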
# [7] = growth inhibition, single agent or in combination, cell-based, chromothripsis tumors, cisplatin or BGB combos (AID 1671449; in the data active = inhibition above about 80%;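 note: cells exposed for 96 hours; 0% = vehicle DMSO and 100% = killing by high DMSO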); settings: LFS_MB_P medulloblastoma cells
# [8] = growth inhibition, single agent and combos, cell-based, chromothripsis tumors, cisplatin or BGB combos (AID 1671450; in the data active = inhibition above about 80%;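 note: cells exposed to compound for four days; 0% = vehicle DMSO and 100% = cell killing by high DMSO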); settings: HDN33 neuroblastoma cells, stronger effect = higher value
# [9] = growth inhibition, single agents and combos, LFS_MB_1R, cell-based, cisplatin or BGB combos, synergistic combos for chromothripsis tumors (AID 1671452; in the data active = inhibition above about 80%;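 note: cells exposed for 96 hours before readout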); settings: LFS_MB_1R medulloblastoma cells, stronger effect = higher value
# [10] = growth inhibition, single agents and combos, HTB85, cell-based, BGB or cisplatin IC20 combos, synergistic combos for chromothripsis tumors (AID 1671453; in the data active = inhibition above about 80%;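 note: cells exposed for 96 hours before readout; 0% = vehicle DMSO and 100% = high DMSO killing control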); settings: HTB85 osteosarcoma cells, drug combinations, stronger effect = higher value
# [11] = growth inhibition, single agents and combos, CRL2098, cell-based, BGB or cisplatin IC20 combos, synergistic combos for chromothripsis tumors (AID 1671454; in the data active = inhibition above about 80%;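 note: cells exposed for 96 h before readout; 0% = vehicle DMSO and 100% = killing by high DMSO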); settings: CRL2098 osteosarcoma cells, drug combinations, stronger effect = higher value
# [12] = growth inhibition, single agents and combos, HD-MB03, cell-based, BGB or cisplatin IC20 combos, synergistic combos for chromothripsis tumors (AID 1671455; in the data active = inhibition above about 83%;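 note: 0% = vehicle DMSO and 100% = high DMSO as cytotoxic control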); settings: HD-MB03 medulloblastoma cells, stronger effect = higher value
# [13] = growth inhibition, single agents and combos, UWB1.289, cell-based, BGB or cisplatin combos, synergistic combos for chromothripsis tumors (AID 1671456; in the data active = inhibition above about 80%;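 note: cells exposed to compound for four days; 0% = vehicle DMSO and 100% = killing by high DMSO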); settings: UWB1.289 ovarian carcinoma cells, stronger effect = higher value
# [14] = growth inhibition, single agents and combos, LFS_MB_2R, cell-based, cisplatin combos, synergistic combos for chromothripsis tumors (AID 1671457; in the data active = inhibition above about 80%;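 note: cells exposed to compound for four days before readout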); settings: LFS_MB_2R medulloblastoma cells, stronger effect = higher value
# [15] = growth inhibition, MDA-MB-436, cell-based, BGB or cisplatin combos, synergistic combos for chromothripsis tumors (AID 1671458); settings: MDA-MB-436 breast carcinoma growth inhibition, drug combinations, stronger effect = higher value;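 note: cells exposed for 96 hours; 0% = vehicle DMSO and 100% = killing by high DMSO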
# [16] = UWB1.289_BRCA1 ovarian cancer growth, cell-based, BGB or cisplatin combinations (AID 1671459; in the data active = inhibition above about 80%); settings: UWB1.289 BRCA1 ovarian carcinoma, drug combinations, stronger effect = higher value
# [17] = drug combination toxicity in non-malignant astrocytes – cell-based, BGB or cisplatin IC20 combos, cytotoxicity control for chromothriptic childhood tumor combination screen (AID 1671460; in the data active = inhibition above about 80%;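 note: cells exposed to compounds for 96 hours before viability readout; 0% = vehicle and 100% = killing control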); settings: Human astrocytes, viability inhibition, drug combinations, at 0.5 µM, stronger effect = higher value
# [18] = BT084 cell growth, single and combined drugs, ICGC_MB145, cisplatin and BGB IC40 combos (AID 1671461; in the data active = inhibition above about 80%;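 note: cells exposed to drugs for 96 hours; 0% = vehicle DMSO and 100% = high DMSO full killing control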); settings: BT084 medulloblastoma cells, drug combinations, stronger effect = higher value
# [19] = RCMB18 cell growth, single agent and combined, cisplatin and BGB IC40 combos (AID 1671462; in the data active = inhibition above about 80%;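 note: cells exposed to compound for four days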); settings: RCMB18 medulloblastoma cells, stronger effect = higher value
# [20] = CRL1545 cell growth, single agent and combined, cisplatin and BGB IC20 combos (AID 1671464; in the data active = inhibition above about 80%;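 note: cells exposed to compound for 96 hours before readout; 0% = vehicle DMSO and 100% = high DMSO killing control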); settings: CRL1545 osteosarcoma cells, stronger effect = higher value
# [21] = measured here: combination with BGB IC40, at 0.05 µM
# [22] = measured here: with BGB IC20 combination, at 0.5 µM
# [23] = measured here: with cisplatin IC20 combination, at 0.5 µM
# [24] = measured here: combination with cisplatin, at 0.5 µM
# [25] = measured here: combination with cisplatin, at 5 µM
structure (smiles),measurement,setting,value
CN(Cc1cnc2nc(N)nc(N)c2n1)c1ccc(C(=O)NC(CCC(=O)O)C(=O)O)cc1 (configuration not stated),survival,[1],10.7 (inactive)
Nc1ccc(C(=O)O)c(O)c1 (tested in a mixture with another compound),inclusion score,[2],2
CNC(C)[C@@H]1CC[C@@H](N)[C@@H](OC2[C@@H](N)C[C@@H](N)[C@H](OC3OC[C@](C)(O)[C@H](NC)[C@H]3O)[C@H]2O)O1 (some centres not stated),inclusion score,[2],2
O=c1ccn([C@@H]2O[C@H](COP(=O)(O)OP(=O)(O)OP(=O)(O)O)[C@@H](O)[C@H]2O)c(=O)[nH]1,inclusion score,[2],2
COc1cccc(-c2cc(=O)c3ccccc3o2)c1N,period change,[3],-0.07 h (inactive)
same,survival,[1],106 (inactive)
same,fold fluorescence,[4],6.5 [at 187.1 µM] (inactive)
same,outcome,[5],inactive
O=C(O)c1ccc(-c2c[nH]c3ncc(-c4ccccc4)cc23)cc1C1CCCC1,liver cell % of control,[6],92%
same,parasite % of control,[6],0.113% (active)
Oc1ccc2ccccc2c1SSc1c(O)ccc2ccccc12,outcome,[5],inactive
O=C1Nc2ccc(I)cc2/C1=C/c1cc(Br)c(O)c(Br)c1,period change,[3],-0.055 h (inactive)
same,survival,[1],109 (inactive)
same,fold fluorescence,[4],4.68 [at 96 µM] (inactive)
CCc1c2c(nc3ccc(O)cc13)-c1cc3c(c(=O)n1C2)COC(=O)[C@]3(O)CC,inhibition,"[7]; at 0.5 µM, stronger effect = higher value",-26% (inactive)
same,inhibition,"[7]; measured here: combination with BGB IC20, at 0.005 µM",-6.89%
same,inhibition,"[7]; measured here: combination with BGB IC40, at 0.005 µM",-27.9%
same,inhibition,[7]; [21],-20.9%
same,inhibition,"[7]; measured here: combination with cisplatin, at 0.5 µM, stronger effect = higher value",-58.2%
same,inhibition,"[7]; measured here: combination with cisplatin, at 5 µM, stronger effect = higher value",87.9%
same,inhibition,"[8]; BGB combo, at 5 µM",98.3%
same,inhibition,[8]; at 0.5 µM,84.1% (active)
same,inhibition,"[8]; cisplatin combo, at 5 µM",98.4%
same,inhibition,[8]; [22],83%
same,inhibition,[8]; [23],82.2%
same,inhibition,"[8]; single agent, at 5 µM",96.3%
same,inhibition,[9]; at 0.5 µM,74.1% (inactive)
same,inhibition,[9]; [21],-7.58%
same,inhibition,[9]; [24],77.6%
same,inhibition,[9]; [25],86.6%
same,inhibition,[10]; at 0.5 µM,98.3% (active)
same,inhibition,"[10]; measured here: with BGB IC20, at 0.5 µM",96.1%
same,inhibition,"[10]; measured here: with BGB IC20, at 5 µM",98.1%
same,inhibition,"[10]; measured here: with cisplatin IC20, at 0.5 µM",99.1%
same,inhibition,"[10]; measured here: with cisplatin IC20, at 5 µM",99.5%
same,inhibition,"[10]; single agent, at 5 µM",99.6%
same,inhibition,[11]; at 0.5 µM,57.3% (inactive)
same,inhibition,"[11]; measured here: combination with BGB at IC20, at 0.5 µM",88.7%
same,inhibition,"[11]; measured here: combination with cisplatin at IC20, at 0.5 µM",37.4%
same,inhibition,[12]; at 0.5 µM,99.5% (active)
same,inhibition,"[12]; measured here: combo with BGB at IC20, at 0.5 µM",99.5%
same,inhibition,"[12]; measured here: combo with cisplatin at IC20, at 0.5 µM",99.6%
same,inhibition,[13]; at 0.5 µM,74.5% (inactive)
same,inhibition,"[13]; measured here: inhibition with BGB combination, at 0.05 µM",31%
same,inhibition,"[13]; measured here: inhibition with cisplatin combination, at 0.05 µM",49.3%
same,inhibition,[14]; at 0.5 µM,13.2% (inactive)
same,inhibition,[14]; [24],48.9%
same,inhibition,[14]; [25],61.9%
same,inhibition,[15]; at 0.5 µM,72.1% (inactive)
same,inhibition,"[15]; measured here: BGB combination, at 0.5 µM",67%
same,inhibition,"[15]; measured here: BGB combination, at 5 µM",73.3%
same,inhibition,"[15]; measured here: cisplatin combination, at 0.5 µM",71.2%
same,inhibition,"[15]; measured here: cisplatin combination, at 5 µM",84.4%
same,inhibition,"[16]; BGB combination, concentration series, at 5 µM",102%
same,inhibition,[16]; at 0.5 µM,81.6% (active)
same,inhibition,"[16]; cisplatin combination, concentration series, at 5 µM",105%
same,inhibition,[17],90.1% (active)
same,inhibition,[17]; measured here: combo with BGB IC20,94.5%
same,inhibition,[17]; measured here: combo with cisplatin IC20,87%
same,inhibition,[18]; at 0.5 µM,5.49% (inactive)
same,inhibition,"[18]; cisplatin combination, at 0.5 µM",45.3%
same,inhibition,"[18]; cisplatin combination, at 5 µM",33.9%
same,inhibition,"[18]; measured here: BGB IC40 combination 0.05 uM, at 0.05 µM",-2.99%
same,inhibition,"[18]; single agent, at 5 µM",52.7%
same,inhibition,[19]; at 0.5 µM,30.1% (inactive)
same,inhibition,"[19]; cisplatin combo, at 5 µM",67.1%
same,inhibition,"[19]; measured here: BGB IC40 combination, at 0.05 µM",-24.6%
same,inhibition,[19]; [24],61.9%
same,inhibition,"[19]; single agent, at 5 µM",62.2%
same,inhibition,[20]; at 0.5 µM,93.7% (active)
same,inhibition,[20]; [22],98.1%
same,inhibition,[20]; [23],91.2%
same,inhibition,"[20]; single agent, at 0.05 µM",16.8%
same,inhibition,"[20]; single agent, at 5 µM",99.8%
CS(=O)c1ccc(-c2nc(-c3ccc(F)cc3)c(-c3ccncc3)[nH]2)cc1 (configuration not stated),liver cell % of control,[6],87.6% and 90.6% and 97.1%
same,parasite % of control,[6],20.8% (inactive) and 18.7% (inactive) and 25.5% (inactive)
O=C(O)C1CCCN(CCC=C(c2ccccc2)c2ccccc2)C1 (configuration not stated),period change,[3],0.005 h (inactive)
